The values below come from PubChem BioAssay (Tox21).

A short description of experiment [1]: Nuclear factor erythroid 2-related factor 2/antioxidant responsive element (Nrf2/ARE) small molecule agonists: qHTS cell viability counter screen in human keratinocytes (AID 1919968; active = well fitted curve in the direction sought with a large enough effect in the repeat runs; an effect the other way counts as inactive or inconclusive; also: nearly all actives have a fitted effect of over 55% in size). The procedure, abridged: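 Stably transfected HaCaT (KeratinoSens), 1,500/well. Test agents in DMSO were applied for 23 h, 37 C/5% CO2. CellTiter-Fluor was incubated 1 h before the fluorescence read.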
(qHTS replaces the single test concentration by a dilution series.)

A short description of experiment [2]: Nuclear factor erythroid 2-related factor 2/antioxidant responsive element (Nrf2/ARE) small molecule agonists: luciferase reporter gene qHTS assay in human keratinocytes (AID 1919969; also: nearly all actives have a fitted effect of over 35% in size). (In general: Reporter assays use an easily measured gene product as a stand-in for the process of interest.)
In experiment [3] the target is KiSS-1 receptor (Homo sapiens) (UniProt Q969F8). The experiment can be described thus: Human kisspeptin (KISS1R) small molecule agonists, calcium flux assay in KISS1R-HEK293 cells (AID 1920064; active = well fitted curve in the direction sought with a large enough effect in the repeat runs; an effect the other way counts as inactive or inconclusive). The procedure, abridged: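 After overnight (18 h) culture at 37 C/5% CO2, human KISS1R-HEK293 cells received calcium dye for 1 h, then test compound; emission at 540 nm (excitation 480 nm) was tracked for 3 min.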
Chain of KiSS-1 receptor (Homo sapiens) (Q969F8 whole entry, looked up): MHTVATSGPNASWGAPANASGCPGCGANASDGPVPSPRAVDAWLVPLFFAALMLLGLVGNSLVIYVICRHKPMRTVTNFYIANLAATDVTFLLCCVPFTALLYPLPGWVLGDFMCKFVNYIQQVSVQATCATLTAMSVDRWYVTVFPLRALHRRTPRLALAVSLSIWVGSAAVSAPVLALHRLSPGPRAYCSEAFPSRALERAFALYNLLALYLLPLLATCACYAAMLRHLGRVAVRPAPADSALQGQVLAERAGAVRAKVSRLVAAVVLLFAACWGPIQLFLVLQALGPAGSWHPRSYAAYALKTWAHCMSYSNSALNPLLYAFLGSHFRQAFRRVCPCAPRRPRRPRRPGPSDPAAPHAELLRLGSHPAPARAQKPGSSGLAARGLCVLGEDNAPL
Background: Calcium assays in cells follow changes in intracellular calcium, usually with a dye or a luminescent sensor.

Experiment [4] can be described thus: G protein-coupled receptor (GPCR) small molecule agonists, calcium flux assay: HEK293 wild type cell line counter screen (AID 1920065). The essentials: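 Following 18 h incubation at 37 C/5% CO2, plates got calcium dye for 1 h; compounds, ATP or DMSO were then pinned in and fluorescence followed kinetically (480/540 nm).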
Experiment [5] is described as follows: p53 small molecule agonists, cell-based qHTS assay with human liver microsomes (AID 1963577).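 Also: p53 response element beta-lactamase reporter cells with liver microsomes plus NADPH.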 The procedure, abridged: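 HLM-supplemented p53RE-bla reporter assay: 16 h compound exposure at 37 C, microsomes and NADPH each 0.5 mg/mL final, read by fluorescence intensity.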
Experiment [6] can be described thus: p53 small molecule agonists, cell-based qHTS assay with rat liver microsomes (AID 1963578). The procedure, abridged:
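Quantitative HTS of the Tox21 10K library: p53RE-bla cells, rat liver microsomes plus NADPH at 0.5 mg/mL final each, 16 h at 37 C, beta-lactamase fluorescence detection.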

A short description of experiment [7]: p53 small molecule agonists, cell-based qHTS assay with rat liver microsomes: qHTS cell viability counter screen (AID 1963580). Also: nearly all actives have a fitted effect of over 45% in size. The essentials:
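Cytotoxicity counter screen: intracellular ATP read by CellTiter-Glo luminescence in the p53 reporter wells. HCT-116 p53RE-bla cells were treated for 16 h at 37 C alongside rat liver microsomes and NADPH, each 0.5 mg/mL final.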

Experiment [8] can be described thus: p53 small molecule agonists, cell-based qHTS assay: qHTS cell viability counter screen (AID 1963581). Also: nearly all actives have a fitted effect of over 45% in size. The procedure, abridged: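 qHTS counter screen: 16 h compound exposure at 37 C of p53RE-bla HCT-116 cells (4,000 per well, seeded 5 h prior), cell viability by ATP luminescence.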
The target in experiment [9] is 5-hydroxytryptamine receptor 2A (Homo sapiens) (UniProt P28223). In words: 5-hydroxytryptamine receptor 2A (HTR2A) small molecule antagonists, cell-based qHTS assay (AID 1963586). Also: nearly all actives have a fitted effect of over 45% in size. Also: potency is read from the fitted curve at half-maximal effect. The essentials: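 CHO cells stably expressing human HTR2A were plated for 18 h at 37 C, then loaded with calcium dye for 1 h. Compounds were preincubated 5 min at room temperature before DOI (4 nM solution) was added. Kinetic fluorescence was read for 3 min.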
Chain of 5-hydroxytryptamine receptor 2A (Homo sapiens) (P28223 whole entry, looked up): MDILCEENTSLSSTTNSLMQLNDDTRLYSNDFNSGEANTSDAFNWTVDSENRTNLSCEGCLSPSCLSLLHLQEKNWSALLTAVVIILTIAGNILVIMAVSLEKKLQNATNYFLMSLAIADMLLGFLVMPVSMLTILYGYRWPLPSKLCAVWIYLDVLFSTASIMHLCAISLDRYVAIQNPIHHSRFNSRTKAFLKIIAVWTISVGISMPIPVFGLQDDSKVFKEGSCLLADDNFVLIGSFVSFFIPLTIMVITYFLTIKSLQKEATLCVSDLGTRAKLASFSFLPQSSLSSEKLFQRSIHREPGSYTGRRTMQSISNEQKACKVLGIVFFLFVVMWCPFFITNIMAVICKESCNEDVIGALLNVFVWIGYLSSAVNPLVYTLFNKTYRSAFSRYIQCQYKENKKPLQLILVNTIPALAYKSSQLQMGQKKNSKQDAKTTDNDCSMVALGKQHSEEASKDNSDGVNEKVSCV

The target is the same in experiment [10]. The experiment can be described thus: 5-hydroxytryptamine receptor 2A (HTR2A) small molecule agonists, cell-based qHTS assay (AID 1963587). Also: nearly all actives have a fitted effect of over 30% in size. Also: potency is read from the fitted curve at half-maximal effect. The essentials:
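Kinetic calcium-flux fluorescence (2 min, 1 sec intervals) after compound addition in agonist mode. HTR2A-CHO cells were cultured 18 h, then dye-loaded 1 h at 37 C.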

In experiment [11] the target is Muscarinic acetylcholine receptor M1 (Homo sapiens) (UniProt P11229). In words: Cholinergic receptor muscarinic 1 (CHRM1) small molecule antagonists, cell-based qHTS assay (AID 1963588). Also: nearly all actives have a fitted effect of over 40% in size. Also: potency is read from the fitted curve at half-maximal effect. The procedure, abridged:
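Compounds were tested at 15 concentrations in three independent runs. Dye-loaded CHRM1-CHO cells were exposed 5 min at room temperature before stimulation by acetylcholine added at 50nM. Intracellular calcium was read kinetically on FDSS for 3 min.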

The target of experiment [12] is Beta-2 adrenergic receptor (Homo sapiens) (UniProt P07550). In words: Adrenergic beta2 receptor (ADRB2) small molecule antagonists, cell-based qHTS assay (AID 1963592). Also: series mostly up to about 92 µM; nearly all actives have a fitted effect of over 50% in size. The procedure, abridged:
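Assay format: CHO-ADRB2 cells, 18-20hr seeding at 37C/5% CO2, then compound plus 1nM isoproterenol agonist mix for 0.5hr RT. Homogeneous time-resolved fluorescence cAMP detection after 1hr, expressed as 665/615 nm ratio.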

For experiment [13], the target named is D(2) dopamine receptor (Homo sapiens) (UniProt P14416). In words: Dopamine D2 receptor (DRD2) small molecule antagonists, cell-based qHTS assay (AID 1963595; active = well fitted inhibition curve with a large enough effect in the signal ratio in the repeat runs, with a control signal flat; the % refers to the signal ratio; also: potency is read from the fitted curve at half-maximal effect). The essentials:
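Human DRD2 antagonist qHTS measuring cAMP by HTRF. The cells are exposed to compound for 10 min, then to NKH477 (200 nM) and quinpirole (12 nM) for 30 min at RT, with Ro20-1724 (0.1 mM) present throughout.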

A short description of experiment [14]: p53 small molecule agonists, cell-based qHTS assay (AID 1963582; active = well fitted activation curve with a large enough effect in the signal ratio in the repeat runs, not every such curve was filed as active; the % refers to the signal ratio). The procedure, abridged:
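Measured: fluorescence from cleaved LiveBLAzer substrate. System: p53RE-bla cells, 16 h compound treatment at 37 C, 2 h substrate step at room temperature.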

Experiment [15] is described as follows: cAMP Responsive Elements (CRE) small molecule agonists, cell-based qHTS assay (AID 1963590). The procedure, abridged: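 Test agents in DMSO were incubated 3 h at 37 C/5% CO2 with CRE-bla HEK 293T cells seeded 18 h earlier; LiveBLAzer B/G FRET substrate was added and read after 2 h at room temperature.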
Experiment [16] in a line: cAMP Responsive Elements (CRE) small molecule antagonists, cell-based qHTS assay (AID 1963591; active = well fitted inhibition curve with a large enough effect in the signal ratio in the repeat runs, not every such curve was filed as active; the % refers to the signal ratio). The procedure, abridged: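 Reporter line CRE-bla HEK 293T in dialyzed-FBS DMEM; cells preincubated 18 h, treated 3 h with compound plus NKH477 (0.25 uM final); LiveBLAzer FRET, 2 h RT.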
Experiment [17] concerns the target D(2) dopamine receptor (Homo sapiens) (UniProt P14416). In words: Dopamine D2 receptor (DRD2) small molecule agonists, cell-based qHTS assay (AID 1963594). Also: nearly all actives have a fitted effect of over 35% in size. The procedure, abridged: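 cAMP accumulation in DRD2-HEK293 cells measured by HTRF after 1 h detection; compounds added 10 min before NKH477 (200nM […]) forskolin-analogue stimulation, 30 min at room temperature, with Ro20-1724 present at 0.1 mM final.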

Experiment [18] is described as follows: p53 small molecule agonists, cell-based qHTS assay with human liver microsomes: qHTS cell viability counter screen (AID 1963579). Also: nearly all actives have a fitted effect of over 45% in size. The essentials: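 Viability of p53RE-bla cells is measured as CellTiter-Glo luminescence following a 16 h, 37 C incubation with compound, liver microsomes from human donors and NADPH.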
Experiment [19] has as its target Muscarinic acetylcholine receptor M1 (Homo sapiens) (UniProt P11229). The experiment can be described thus: Cholinergic receptor muscarinic 1 (CHRM1) small molecule agonists, cell-based qHTS assay (AID 1963589). Also: nearly all actives have a fitted effect of over 35% in size. The procedure, abridged: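 Kinetic fluorescence (1 s intervals) of calcium-sensitive dye in human M1 CHO cells after compound addition; cells pre-incubated 18 h at 37 C/5% CO2 and dye-loaded 1 h.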

SMILES strings stand for the structures. A number with no mark means an inactive call. Inconclusive results are not listed. Active and inactive are the calls of the source. Unless noted, calls follow the shape of the full dose curve.

Chain of Muscarinic acetylcholine receptor M1 (Homo sapiens) (P11229 whole entry, looked up): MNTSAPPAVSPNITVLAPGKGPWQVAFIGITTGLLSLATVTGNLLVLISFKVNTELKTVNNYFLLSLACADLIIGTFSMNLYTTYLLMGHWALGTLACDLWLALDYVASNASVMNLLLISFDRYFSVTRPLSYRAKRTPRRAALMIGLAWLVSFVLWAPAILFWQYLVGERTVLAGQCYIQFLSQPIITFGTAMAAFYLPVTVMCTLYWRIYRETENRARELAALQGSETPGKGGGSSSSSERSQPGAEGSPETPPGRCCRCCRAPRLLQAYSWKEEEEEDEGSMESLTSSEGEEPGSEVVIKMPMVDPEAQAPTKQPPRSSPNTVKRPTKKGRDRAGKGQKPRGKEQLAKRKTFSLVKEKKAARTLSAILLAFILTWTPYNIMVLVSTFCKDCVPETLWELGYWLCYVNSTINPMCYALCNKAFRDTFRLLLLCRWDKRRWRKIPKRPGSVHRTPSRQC
Chain of Beta-2 adrenergic receptor (Homo sapiens) (P07550 whole entry, looked up): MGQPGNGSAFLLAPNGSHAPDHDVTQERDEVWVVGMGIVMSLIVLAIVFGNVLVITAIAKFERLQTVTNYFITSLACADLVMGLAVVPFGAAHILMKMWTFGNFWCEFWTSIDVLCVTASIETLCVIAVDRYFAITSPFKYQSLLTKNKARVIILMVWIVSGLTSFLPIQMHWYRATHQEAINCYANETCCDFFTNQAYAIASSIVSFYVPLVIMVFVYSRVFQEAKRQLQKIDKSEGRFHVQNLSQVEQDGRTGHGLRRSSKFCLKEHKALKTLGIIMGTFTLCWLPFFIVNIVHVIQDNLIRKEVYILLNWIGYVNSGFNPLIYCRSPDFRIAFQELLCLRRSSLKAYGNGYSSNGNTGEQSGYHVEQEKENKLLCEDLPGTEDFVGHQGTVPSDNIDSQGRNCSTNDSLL
Chain of D(2) dopamine receptor (Homo sapiens) (P14416 whole entry, looked up): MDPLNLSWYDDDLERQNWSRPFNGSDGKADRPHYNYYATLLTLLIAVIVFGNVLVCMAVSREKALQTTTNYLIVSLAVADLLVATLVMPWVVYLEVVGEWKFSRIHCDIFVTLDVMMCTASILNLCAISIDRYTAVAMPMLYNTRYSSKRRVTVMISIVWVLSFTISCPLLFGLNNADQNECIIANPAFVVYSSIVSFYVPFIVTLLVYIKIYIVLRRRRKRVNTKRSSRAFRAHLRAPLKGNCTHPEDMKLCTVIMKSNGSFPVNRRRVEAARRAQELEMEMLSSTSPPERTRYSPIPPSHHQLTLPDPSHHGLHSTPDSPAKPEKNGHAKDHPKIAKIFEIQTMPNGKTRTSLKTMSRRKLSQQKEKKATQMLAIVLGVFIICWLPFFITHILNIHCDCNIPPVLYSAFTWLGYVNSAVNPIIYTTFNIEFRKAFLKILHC

Consider `CC[C@@]1(O)C(=O)OCc2c1cc1n(c2=O)Cc2c-1nc1ccccc1c2/C=N/OC(C)(C)C`, for which the Potency entry in experiment [1], in experiment [2], in experiment [5], in experiment [6], in experiment [7] and in experiment [8] was “inactive” each time. The Potency result in experiment [10], in experiment [12] and in experiment [13] was “inactive” each time. Also, the outcome in [3] and in experiment [4] was inactive. Besides, the results for the Potency in experiment [9] and in experiment [11] were 5.79 µM (active) and 20.5 µM (active), respectively.

Regarding `O=C(O)CC(C(=O)O)S(=O)(=O)O` (stereo not drawn), the Potency entry in experiment [1], in experiment [2], in experiment [5], in [6], in [7] and in [8] was “inactive” throughout. For the same compound, the Potency result in experiment [14], in experiment [9], in [10], in experiment [11], in [15] and in [16] was “inactive” in each case. The Potency entry in experiment [12], in experiment [17] and in [13] was “inactive” throughout. Besides, the result in [3] and in experiment [4] was inactive.

As to `CC(C)NCC(O)COc1ccc(COCCOC(C)C)cc1` (stereo not drawn), the Potency result in experiment [1], in experiment [2], in experiment [5], in experiment [6], in experiment [18] and in [7] was “inactive” in each case. In addition, the Potency entry in experiment [14], in experiment [9], in experiment [10], in experiment [11], in experiment [19] and in experiment [15] was “inactive” throughout. For the same compound, the Potency entry in experiment [16] was “inactive”. The result in experiment [3] and in experiment [4] was inactive.

For the compound `O=C(CCCN1CCN(c2ccccn2)CC1)c1ccc(F)cc1`, the Potency result in experiment [1], in experiment [2], in [5], in experiment [6], in [18] and in [7] was “inactive” in each case. The Potency entry in [8], in experiment [10], in experiment [11], in experiment [19], in experiment [15] and in experiment [16] was “inactive” in each case. The Potency result in experiment [12] was “inactive”. Moreover, the outcome in experiment [3] and in experiment [4] was inactive.

As to `CCOC(=O)C(O)c1ccccc1` (stereo not drawn), the Potency entry in experiment [1], in experiment [2], in experiment [5], in experiment [6], in experiment [18] and in [7] was “inactive” throughout. Also, the Potency result in [8], in experiment [9], in [10], in experiment [19], in [15] and in experiment [16] was “inactive” in each case. The Potency entry in experiment [12] and in experiment [17] was “inactive” in each case. The outcome in experiment [3] and in experiment [4] was inactive.

Turning to `S=C1NC=NC2N=CNC12` (stereo not drawn), the Potency result in experiment [1], in experiment [2], in experiment [5], in [6], in experiment [18] and in [7] was “inactive” throughout. In addition, the Potency result in experiment [9], in [10], in experiment [11], in [19], in experiment [15] and in experiment [12] was “inactive” throughout. Moreover, the Potency entry in experiment [17] and in experiment [13] was “inactive” each time. The result in experiment [3] and in experiment [4] was inactive.

For the compound `CCCCCCC(O)CO` (stereo not drawn), the Potency result in experiment [1], in [2], in [5], in experiment [6], in experiment [18] and in experiment [7] was “inactive” throughout. For the same compound, the Potency result in experiment [9], in experiment [10], in experiment [11], in [19], in experiment [15] and in [16] was “inactive” each time. The Potency result in [12], in experiment [17] and in experiment [13] was “inactive” each time. Moreover, the result in [3] and in experiment [4] was inactive.

Take `COc1ccccc1N1CCN(CCCCNC(=O)c2ccc(-c3ccc(C(C)=O)cc3)cc2)CC1`: the Potency result in [1], in experiment [2], in [5], in experiment [6], in [18] and in [14] was “inactive” each time. The Potency result in experiment [19] and in [17] was “inactive” each time. The result in experiment [3] and in experiment [4] was inactive. Moreover, the Potency in [9] was 0.326 µM (active); in [10], 53.5 nM (active); in experiment [11], 1.03 µM (active); in experiment [13], 750 nM (active).
